According to PubChem BioAssay AID1159580 (chemical genetic matrix, 2015):
Several values for one entry are separate records, joined by “and”; a condition that tells them apart may be missing. Identical values can stand only once. Out of some 5,500 compounds screened, about 2,000 (36%) were called active. Not shown: some 18% with an inconclusive outcome. No stated cut-off is given here; in the data, active means normalized growth mostly below about 0.91 (no sharp cut-off); inconclusive means no clear call, values can overlap the other calls; inactive means mostly above about 0.92. Some of the results follow.

Assay: chemical genetic growth profiling, strain panel (AID 1159580);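 further: tested at 20 µM; growth read once vehicle control cultures reached saturation at 30 °C; 1 = growth at the plate median or of vehicle wells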
Conditions: growth OD
[1] = S. cerevisiae deletion strains, locus YBR229C, strain ROT2, stronger effect = lower value
[2] = S. cerevisiae deletion strains, locus YCL061C, strain MRC1, stronger effect = lower value
[3] = S. cerevisiae deletion strains, locus YDL101C, strain DUN1, stronger effect = lower value
[4] = S. cerevisiae deletion strains, locus YDL134C, strain PPH21, stronger effect = lower value
[5] = S. cerevisiae deletion strains, locus YDR150W, strain NUM1, stronger effect = lower value
[6] = S. cerevisiae deletion strains, locus YEL061C, strain CIN8, stronger effect = lower value
[7] = S. cerevisiae deletion strains, locus YGR078C, strain PAC10, stronger effect = lower value
[8] = S. cerevisiae deletion strains, locus YHR030C, strain SLT2, stronger effect = lower value
[9] = S. cerevisiae deletion strains, locus YHR087W, strain rtc3, stronger effect = lower value
[10] = S. cerevisiae deletion strains, locus YJR043C, strain POL32, stronger effect = lower value
[11] = S. cerevisiae deletion strains, locus YJR075W, strain HOC1, stronger effect = lower value
[12] = S. cerevisiae deletion strains, locus YLR039C, strain RIC1, stronger effect = lower value
[13] = S. cerevisiae deletion strains, locus YLR058C, strain SHM2 (second series), stronger effect = lower value
[14] = S. cerevisiae deletion strains, locus YLR085C, strain ARP6, stronger effect = lower value
[15] = S. cerevisiae deletion strains, locus YLR262C, strain YPT6, stronger effect = lower value
[16] = S. cerevisiae deletion strains, locus YML094W, strain GIM5, stronger effect = lower value
[17] = S. cerevisiae deletion strains, locus YMR219W, strain ESC1, stronger effect = lower value
[18] = S. cerevisiae deletion strains, locus YMR263W, strain SAP30, stronger effect = lower value
[19] = S. cerevisiae deletion strains, locus YMR307W, strain GAS1, stronger effect = lower value
[20] = S. cerevisiae deletion strains, locus YNL153C, strain GIM3, stronger effect = lower value
[21] = S. cerevisiae deletion strains, locus YNL298W, strain CLA4 (second series), stronger effect = lower value
[22] = S. cerevisiae deletion strains, locus YNL322C, strain KRE1, stronger effect = lower value
[23] = S. cerevisiae deletion strains, locus YNR030W, strain Alg12, stronger effect = lower value
[24] = S. cerevisiae deletion strains, locus YPL055C, strain LGE1, stronger effect = lower value
[25] = S. cerevisiae deletion strains, locus YPL241C, strain CIN2, stronger effect = lower value
[26] = S. cerevisiae deletion strains, locus YPR135W, strain CTF4, stronger effect = lower value

Structure (SMILES): COc1ccc(-c2c(C(=O)O)sc(SC)c2C#N)cc1
- normalized growth (S. cerevisiae deletion strains, locus YAL013W, strain DEP1, stronger effect = lower value): 0.996 (inactive)
- normalized growth [1]: 0.998 (inactive)
- normalized growth [2]: 0.989 (inactive)
- normalized growth [3]: 1.01 (inactive)
- normalized growth [4]: 1.01 (inactive)
- normalized growth [5]: 1.07 (inactive)
- normalized growth [6]: 1.01 (inactive)
- normalized growth [7]: 1.01 (inactive)
- normalized growth (S. cerevisiae deletion strains, locus YGR229C, strain SMI1, stronger effect = lower value): 1 (inactive)
- normalized growth [8]: 1.01 (inactive)
- normalized growth [9]: 0.997 (inactive)
- normalized growth [10]: 0.981 (inactive)
- normalized growth [11]: 1.01 (inactive)
- normalized growth (S. cerevisiae deletion strains, locus YKL190W, strain CNB1, stronger effect = lower value): 1.01 (inactive)
- normalized growth [12]: 1.03 (inactive)
- normalized growth [13]: 0.994 (inactive)
- normalized growth [14]: 1.05 (inactive)
- normalized growth [15]: 1.04 (inactive)
- normalized growth [16]: 1.02 (inactive)
- normalized growth [17]: 1 (inactive)
- normalized growth [18]: 1.04 (inactive)
- normalized growth [19]: 1.06 (inactive)
- normalized growth [20]: 0.992 (inactive)
- normalized growth [21]: 1 (inactive)
- normalized growth [22]: 1 (inactive)
- normalized growth [23]: 1.01 (inactive)
- normalized growth [24]: 1.1 (inactive)
- normalized growth [25]: 1.01 (inactive)
- normalized growth [26]: 0.964 (inactive)

Structure (SMILES): CSc1sc(-c2ccn[nH]2)c(-c2ccccc2)c1C#N
- normalized growth (S. cerevisiae deletion strains, locus YAR019C, strain CDC15, stronger effect = lower value): 0.982 (inactive)
- normalized growth (S. cerevisiae deletion strains, locus YBL105C, strain PKC1, stronger effect = lower value): 0.981 (inactive)
- normalized growth (S. cerevisiae deletion strains, locus YBR135W, strain CKS1, stronger effect = lower value): 0.975 (inactive)
- normalized growth (S. cerevisiae deletion strains, locus YBR136W, strain MEC1, stronger effect = lower value): 0.975 (inactive)
- normalized growth (S. cerevisiae deletion strains, locus YBR160W, strain CDC28, stronger effect = lower value): 0.992 (inactive)
- normalized growth [1]: 0.941 (inactive)
- normalized growth [2]: 0.981 (inactive)
- normalized growth (S. cerevisiae deletion strains, locus YDL017W, strain CDC7, stronger effect = lower value): 0.994 (inactive)
- normalized growth (S. cerevisiae deletion strains, locus YDL028C, strain MPS1, stronger effect = lower value): 0.983 (inactive)
- normalized growth [3]: 0.968 (inactive) and 0.962 (inactive)
- normalized growth (S. cerevisiae deletion strains, locus YDL108W, strain KIN28, stronger effect = lower value): 0.977 (inactive)
- normalized growth (S. cerevisiae deletion strains, locus YDL132W, strain cdc53, stronger effect = lower value): 0.972 (inactive)
- normalized growth [4]: 0.732 (active)
- normalized growth (S. cerevisiae deletion strains, locus YDL214C, strain PRR2, stronger effect = lower value): 0.997 (inactive)
- normalized growth (S. cerevisiae deletion strains, locus YDR052C, strain DBF4, stronger effect = lower value): 0.989 (inactive)
- normalized growth (S. cerevisiae deletion strains, locus YDR054C, strain cdc34, stronger effect = lower value): 0.988 (inactive)
- normalized growth [5]: 0.974 (inactive)
- normalized growth (S. cerevisiae deletion strains, locus YDR226W, strain ADK1, stronger effect = lower value): 0.976 (inactive)
- normalized growth (S. cerevisiae deletion strains, locus YDR477W, strain SNF1, stronger effect = lower value): 0.984 (inactive)
- normalized growth [6]: 0.827 (active)
- normalized growth (S. cerevisiae deletion strains, locus YER123W, strain YCK3, stronger effect = lower value): 0.976 (inactive)
- normalized growth (S. cerevisiae deletion strains, locus YER133W, strain GLC7, stronger effect = lower value): 0.987 (inactive)
- normalized growth (S. cerevisiae deletion strains, locus YFL009W, strain cdc4, stronger effect = lower value): 0.97 (inactive)
- normalized growth (S. cerevisiae deletion strains, locus YFL029C, strain CAK1, stronger effect = lower value): 0.975 (inactive)
- normalized growth (S. cerevisiae deletion strains, locus YFR003C, strain YPI1, stronger effect = lower value): 0.976 (inactive)
- normalized growth (S. cerevisiae deletion strains, locus YFR019W, strain FAB1, stronger effect = lower value): 0.973 (inactive)
- normalized growth (S. cerevisiae deletion strains, locus YFR028C, strain CDC14, stronger effect = lower value): 0.974 (inactive)
- normalized growth (S. cerevisiae deletion strains, locus YGR040W, strain KSS1, stronger effect = lower value): 0.998 (inactive)
- normalized growth (S. cerevisiae deletion strains, locus YGR052W, strain FMP48, stronger effect = lower value): 0.998 (inactive)
- normalized growth [7]: 0.941 (inactive)
- normalized growth (S. cerevisiae deletion strains, locus YGR092W, strain DBF2, stronger effect = lower value): 1 (inactive)
- normalized growth [8]: 0.599 (active) and 1.06 (inactive)
- normalized growth (S. cerevisiae deletion strains, locus YHR079C, strain IRE1, stronger effect = lower value): 1.09 (inactive)
- normalized growth (S. cerevisiae deletion strains, locus YHR082C, strain KSP1, stronger effect = lower value): 1.03 (inactive)
- normalized growth [9]: 0.914 (inactive)
- normalized growth (S. cerevisiae deletion strains, locus YHR205W, strain SCH9, stronger effect = lower value): 0.997 (inactive)
- normalized growth (S. cerevisiae deletion strains, locus YIL147C, strain SLN1, stronger effect = lower value): 0.979 (inactive)
- normalized growth (S. cerevisiae deletion strains, locus YJL095W, strain BCK1, stronger effect = lower value): 0.974 (inactive)
- normalized growth (S. cerevisiae deletion strains, locus YJL128C, strain PBS2, stronger effect = lower value): 0.957 (inactive)
- normalized growth (S. cerevisiae deletion strains, locus YJL157C, strain FAR1, stronger effect = lower value): 0.986 (inactive)
- normalized growth (S. cerevisiae deletion strains, locus YJR016C, strain ILV3, stronger effect = lower value): 0.978 (inactive)
- normalized growth [10]: 0.969 (inactive)
- normalized growth (S. cerevisiae deletion strains, locus YJR066W, strain TOR1 (second series), stronger effect = lower value): 0.92 (inactive)
- normalized growth (S. cerevisiae deletion strains, locus YJR066W, strain TOR1, stronger effect = lower value): 1.04 (inactive)
- normalized growth [11]: 0.944 (inactive)
- normalized growth (S. cerevisiae deletion strains, locus YKL048C, strain ELM1, stronger effect = lower value): 0.984 (inactive)
- normalized growth (S. cerevisiae deletion strains, locus YKL067W, strain YNK1, stronger effect = lower value): 0.992 (inactive)
- normalized growth (S. cerevisiae deletion strains, locus YKL101W, strain HSL1, stronger effect = lower value): 0.976 (inactive)
- normalized growth (S. cerevisiae deletion strains, locus YKL193C, strain SDS22, stronger effect = lower value): 0.983 (inactive)
- normalized growth (S. cerevisiae deletion strains, locus YKL203C, strain TOR2, stronger effect = lower value): 1.04 (inactive)
- normalized growth [12]: 0.846 (inactive)
- normalized growth [13]: 0.975 (inactive)
- normalized growth [14]: 0.437 (active)
- normalized growth (S. cerevisiae deletion strains, locus YLR113W, strain HOG1, stronger effect = lower value): 0.861 (active)
- normalized growth (S. cerevisiae deletion strains, locus YLR133W, strain CKI1, stronger effect = lower value): 0.968 (inactive)
- normalized growth [15]: 0.991 (inactive)
- normalized growth (S. cerevisiae deletion strains, locus YLR403W, strain SFP1, stronger effect = lower value): 0.982 (inactive)
- normalized growth (S. cerevisiae deletion strains, locus YML070W, strain DAK1, stronger effect = lower value): 0.984 (inactive)
- normalized growth [16]: 0.789 (active)
- normalized growth (S. cerevisiae deletion strains, locus YMR001C, strain CDC5, stronger effect = lower value): 0.993 (inactive)
- normalized growth (S. cerevisiae deletion strains, locus YMR205C, strain PFK2 (second series), stronger effect = lower value): 0.97 (inactive)
- normalized growth [17]: 0.955 (inactive)
- normalized growth [18]: 0.939 (inactive)
- normalized growth (S. cerevisiae deletion strains, locus YMR277W, strain FCP1, stronger effect = lower value): 0.984 (inactive)
- normalized growth [19]: 0.508 (active)
- normalized growth (S. cerevisiae deletion strains, locus YNL006W, strain LST8, stronger effect = lower value): 1 (inactive)
- normalized growth (S. cerevisiae deletion strains, locus YNL020C, strain ARK1, stronger effect = lower value): 0.996 (inactive)
- normalized growth [20]: 0.979 (inactive)
- normalized growth (S. cerevisiae deletion strains, locus YNL161W, strain CBK1, stronger effect = lower value): 0.991 (inactive)
- normalized growth (S. cerevisiae deletion strains, locus YNL183C, strain NPR1, stronger effect = lower value): 1 (inactive)
- normalized growth (S. cerevisiae deletion strains, locus YNL207W, strain RIO2, stronger effect = lower value): 0.96 (inactive)
- normalized growth (S. cerevisiae deletion strains, locus YNL222W, strain SSU72, stronger effect = lower value): 0.977 (inactive)
- normalized growth [21]: 0.735 (active)
- normalized growth (S. cerevisiae deletion strains, locus YNL307C, strain MCK1 (second series), stronger effect = lower value): 1.01 (inactive)
- normalized growth [22]: 0.965 (inactive)
- normalized growth [23]: 0.753 (active)
- normalized growth (S. cerevisiae deletion strains, locus YOL078W, strain AVO1, stronger effect = lower value): 0.981 (inactive)
- normalized growth (S. cerevisiae deletion strains, locus YOL136C, strain PFK27, stronger effect = lower value): 0.956 (inactive)
- normalized growth (S. cerevisiae deletion strains, locus YOR061W, strain CKA2, stronger effect = lower value): 0.986 (inactive)
- normalized growth (S. cerevisiae deletion strains, locus YOR119C, strain RIO1, stronger effect = lower value): 1.02 (inactive)
- normalized growth (S. cerevisiae deletion strains, locus YOR231W, strain MKK1, stronger effect = lower value): 0.965 (inactive)
- normalized growth (S. cerevisiae deletion strains, locus YOR329C, strain SCD5, stronger effect = lower value): 0.995 (inactive)
- normalized growth (S. cerevisiae deletion strains, locus YPL031C, strain PHO85, stronger effect = lower value): 0.989 (inactive)
- normalized growth [24]: 0.875 (inactive)
- normalized growth (S. cerevisiae deletion strains, locus YPL153C, strain RAD53, stronger effect = lower value): 0.971 (inactive)
- normalized growth (S. cerevisiae deletion strains, locus YPL204W, strain HRR25, stronger effect = lower value): 0.958 (inactive)
- normalized growth (S. cerevisiae deletion strains, locus YPL209C, strain IPL1, stronger effect = lower value): 0.978 (inactive)
- normalized growth [25]: 0.758 (active)
- normalized growth (S. cerevisiae deletion strains, locus YPL256C, strain CLN2, stronger effect = lower value): 1.04 (inactive)
- normalized growth (S. cerevisiae deletion strains, locus YPR025C, strain CCL1, stronger effect = lower value): 0.989 (inactive)
- normalized growth (S. cerevisiae deletion strains, locus YPR106W, strain ISR1, stronger effect = lower value): 0.986 (inactive)
- normalized growth (S. cerevisiae deletion strains, locus YPR111W, strain DBF20, stronger effect = lower value): 0.954 (inactive)
- normalized growth [26]: 0.69 (inactive)
- normalized growth (S. cerevisiae deletion strains, strain NNK1, stronger effect = lower value): 0.966 (inactive)
- normalized growth (S. cerevisiae deletion strains, strain TSCII, stronger effect = lower value): 0.984 (inactive)
- normalized growth (S. cerevisiae strains, strain wild type, stronger effect = lower value): 0.911 (active)
